Test results as given in PubChem BioAssay AID1159580 (chemical genetic matrix, 2015).
Out of some 5,500 compounds screened, about 2,000 (36%) were called active. About 18% were inconclusive and are not listed. Rule as the data show it: active = normalized growth mostly below about 0.91 (no sharp cut-off); inconclusive = no clear call, values can overlap the other calls; inactive = mostly above about 0.92. The list shows a part of the results.

Test: chemical genetic growth profiling, strain panel (AID 1159580);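 also: tested at 20 µM; growth read once vehicle control cultures reached saturation at 30 °C; 1 = growth at the plate median or of vehicle wells; lower values mean less growth of the strain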
Conditions: growth OD

Measured: normalized growth

CCN(CC)C(=O)N1CCN(C)CC1
inactive: S. cerevisiae deletion strains, locus YJR075W, strain HOC1, stronger effect = lower value 1.03 | S. cerevisiae deletion strains, locus YKL009W, strain mrt4, stronger effect = lower value 0.989 | S. cerevisiae deletion strains, locus YKL068W, stronger effect = lower value 1 | S. cerevisiae deletion strains, locus YKL085W, strain MDH1 (second series), stronger effect = lower value 1.04 | S. cerevisiae deletion strains, locus YKL085W, strain MDH1, stronger effect = lower value 1.04 | S. cerevisiae deletion strains, locus YKL160W, strain elf1, stronger effect = lower value 0.975 | S. cerevisiae deletion strains, locus YKR001C, strain vps1, stronger effect = lower value 1.01 | S. cerevisiae deletion strains, locus YKR026C, strain gcn3, stronger effect = lower value 0.965 | S. cerevisiae deletion strains, locus YKR091W, strain srl3, stronger effect = lower value 0.949 | S. cerevisiae deletion strains, locus YLL001W, strain dnm1, stronger effect = lower value 0.997 | S. cerevisiae deletion strains, locus YLL026W, stronger effect = lower value 0.974 | S. cerevisiae deletion strains, locus YLL041C, strain sdh2, stronger effect = lower value 0.994 | S. cerevisiae deletion strains, locus YLR027C, strain aat2, stronger effect = lower value 0.964 | S. cerevisiae deletion strains, locus YLR039C, strain RIC1, stronger effect = lower value 0.975 | S. cerevisiae deletion strains, locus YLR058C, strain SHM2, stronger effect = lower value 1.02 | S. cerevisiae deletion strains, locus YLR102C, strain apc9, stronger effect = lower value 0.993 | S. cerevisiae deletion strains, locus YLR113W, strain HOG1, stronger effect = lower value 1 | S. cerevisiae deletion strains, locus YLR221C, strain rsa3, stronger effect = lower value 0.963 | S. cerevisiae deletion strains, locus YLR258W, strain gsy2, stronger effect = lower value 0.981 | S. cerevisiae deletion strains, locus YLR262C, strain YPT6 (second series), stronger effect = lower value 0.967 | S. cerevisiae deletion strains, locus YLR262C, strain YPT6, stronger effect = lower value 0.976 | S. cerevisiae deletion strains, locus YLR268W, strain sec22, stronger effect = lower value 1.01 | S. cerevisiae deletion strains, locus YLR320W, strain mms22, stronger effect = lower value 0.974 | S. cerevisiae deletion strains, locus YLR330W, strain CHS5, stronger effect = lower value 1.01 | S. cerevisiae deletion strains, locus YLR342W, strain FKS1 (second series), stronger effect = lower value 1.03 | S. cerevisiae deletion strains, locus YLR342W, strain FKS1, stronger effect = lower value 0.98 | S. cerevisiae deletion strains, locus YLR357W, strain rsc2, stronger effect = lower value 0.937 | S. cerevisiae deletion strains, locus YLR370C, strain arc18, stronger effect = lower value 0.97 | S. cerevisiae deletion strains, locus YLR371W, strain rom2, stronger effect = lower value 0.99 | S. cerevisiae deletion strains, locus YLR384C, strain iki3, stronger effect = lower value 0.989 | S. cerevisiae deletion strains, locus YLR418C, strain cdc73, stronger effect = lower value 0.947 | S. cerevisiae deletion strains, locus YML016C, strain PPZ1, stronger effect = lower value 1.01 | S. cerevisiae deletion strains, locus YML032C, strain rad52, stronger effect = lower value 0.995 | S. cerevisiae deletion strains, locus YML120C, strain ndi1, stronger effect = lower value 0.961 | S. cerevisiae deletion strains, locus YML124C, strain tub3, stronger effect = lower value 0.99 | S. cerevisiae deletion strains, locus YMR058W, strain fet3, stronger effect = lower value 0.979 | S. cerevisiae deletion strains, locus YMR078C, strain ctf18, stronger effect = lower value 0.993 | S. cerevisiae deletion strains, locus YMR125W, strain sto1, stronger effect = lower value 0.973 | S. cerevisiae deletion strains, locus YMR129W, stronger effect = lower value 0.964 | S. cerevisiae deletion strains, locus YMR205C, strain PFK2, stronger effect = lower value 0.97 | S. cerevisiae deletion strains, locus YMR223W, strain ubp8, stronger effect = lower value 0.993 | S. cerevisiae deletion strains, locus YMR231W, strain pep5, stronger effect = lower value 0.981 | S. cerevisiae deletion strains, locus YMR263W, strain SAP30, stronger effect = lower value 1.02 | S. cerevisiae deletion strains, locus YMR307W, strain GAS1, stronger effect = lower value 0.999 | S. cerevisiae deletion strains, locus YNL067W, strain RPL9B, stronger effect = lower value 1 | S. cerevisiae deletion strains, locus YNL071W, strain lat1, stronger effect = lower value 0.964 | S. cerevisiae deletion strains, locus YNL128W, strain TEP1, stronger effect = lower value 1.02 | S. cerevisiae deletion strains, locus YNL153C, strain GIM3, stronger effect = lower value 1.01 | S. cerevisiae deletion strains, locus YNL183C, strain NPR1, stronger effect = lower value 0.986 | S. cerevisiae deletion strains, locus YNL209W, strain ssb2, stronger effect = lower value 0.969 | S. cerevisiae deletion strains, locus YNL233W, strain BNI4, stronger effect = lower value 1.01 | S. cerevisiae deletion strains, locus YNL248C, strain rpa49, stronger effect = lower value 0.888 | S. cerevisiae deletion strains, locus YNL250W, strain rad50, stronger effect = lower value 1.01 | S. cerevisiae deletion strains, locus YNL271C, strain bni1, stronger effect = lower value 1 | S. cerevisiae deletion strains, locus YNL298W, strain CLA4, stronger effect = lower value 1.03 | S. cerevisiae deletion strains, locus YNL307C, strain MCK1, stronger effect = lower value 1 | S. cerevisiae deletion strains, locus YNL322C, strain KRE1 (second series), stronger effect = lower value 0.979 | S. cerevisiae deletion strains, locus YNR049C, strain mso1, stronger effect = lower value 0.942 | S. cerevisiae deletion strains, locus YNR052C, strain pop2, stronger effect = lower value 1 | S. cerevisiae deletion strains, locus YOL006C, strain TOP1, stronger effect = lower value 1.03 | S. cerevisiae deletion strains, locus YOL012C, strain htz1 0.747 | S. cerevisiae deletion strains, locus YOL147C, strain pex11, stronger effect = lower value 0.986 | S. cerevisiae deletion strains, locus YOR001W, strain rrp6, stronger effect = lower value 0.976 | S. cerevisiae deletion strains, locus YOR061W, strain CKA2, stronger effect = lower value 1.02 | S. cerevisiae deletion strains, locus YOR069W, strain VPS5, stronger effect = lower value 1.01 | S. cerevisiae deletion strains, locus YOR070C, strain gyp1, stronger effect = lower value 0.994 | S. cerevisiae deletion strains, locus YOR080W, strain dia2, stronger effect = lower value 0.985 | S. cerevisiae deletion strains, locus YOR083W, strain WHI5, stronger effect = lower value 0.995 | S. cerevisiae deletion strains, locus YOR106W, strain vam3, stronger effect = lower value 0.976 | S. cerevisiae deletion strains, locus YOR136W, strain idh2, stronger effect = lower value 0.991 | S. cerevisiae deletion strains, locus YOR144C, strain elg1, stronger effect = lower value 1 | S. cerevisiae deletion strains, locus YOR184W, strain ser1, stronger effect = lower value 1.02 | S. cerevisiae deletion strains, locus YOR231W, strain MKK1, stronger effect = lower value 1.02 | S. cerevisiae deletion strains, locus YOR265W, strain rbl2, stronger effect = lower value 0.989 | S. cerevisiae deletion strains, locus YOR270C, strain vph1, stronger effect = lower value 0.965 | S. cerevisiae deletion strains, locus YOR290C, strain snf2, stronger effect = lower value 0.966 | S. cerevisiae deletion strains, locus YOR316C, strain cot1, stronger effect = lower value 1 | S. cerevisiae deletion strains, locus YPL051W, strain arl3, stronger effect = lower value 1 | S. cerevisiae deletion strains, locus YPL078C, strain atp4, stronger effect = lower value 0.973 | S. cerevisiae deletion strains, locus YPL106C, strain sse1, stronger effect = lower value 0.898 | S. cerevisiae deletion strains, locus YPL240C, strain hsp82, stronger effect = lower value 0.974 | S. cerevisiae deletion strains, locus YPL241C, strain CIN2, stronger effect = lower value 1 | S. cerevisiae deletion strains, locus YPL256C, strain CLN2, stronger effect = lower value 1.04 | S. cerevisiae deletion strains, locus YPR119W, strain clb2, stronger effect = lower value 0.998 | S. cerevisiae deletion strains, locus YPR141C, strain kar3, stronger effect = lower value 0.981 | S. cerevisiae deletion strains, locus YPR163C, strain tif3, stronger effect = lower value 1 | S. cerevisiae deletion strains, locus YPR167C, strain met16, stronger effect = lower value 0.996 | S. cerevisiae deletion strains, strain wtn01, stronger effect = lower value 1.01 | S. cerevisiae strains, strain wild type, stronger effect = lower value 1.01
